{"source": "paper PMC5540273", "about": "(PLoS ONE, 2017);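 also: KINOMEscan kinase panel screen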", "data": [{"tested_on": "EPHA8", "conditions": "concentration: 1 μM, replicates: in singlicate; n = 1", "units": {"%Inh": "%"}, "values": [{"smiles": "CN1C(=O)C(Nc2cc(Cl)c(O)c(Cl)c2)=C(c2ccc(Cl)cc2)C1=O", "note": "[SB-404321]", "%Inh": 0}, {"smiles": "CCC(=O)c1c(-c2ccccc2)c2cc(Cl)ccc2c(=O)n1Cc1cc(C(=O)NC2CC2)n(C)n1", "%Inh": 4}, {"smiles": "COc1cccc(C2=C(Nc3cccc(C(=O)O)c3)C(=O)NC2=O)c1", "note": "[SB-390770]", "%Inh": 0}, {"smiles": "O=C(Nc1ccc2c(c1)OCO2)NC1CCN(c2ccnc(NCc3ccc(F)cc3)n2)CC1", "note": "[GSK1379859]", "%Inh": 0}, {"smiles": "COc1cc2nccc(Nc3cccc(Oc4ccccc4)c3)c2cc1OC.Cl", "note": "[GW284543]", "%Inh": 6}, {"smiles": "COc1cc(Nc2nccc(N3CCC(NC(=O)C(C)c4ccc(Cl)cc4)C3)n2)cc(OC)c1OC", "note": "(centres unmarked) [GSK1379757]", "%Inh": 14}, {"smiles": "Cc1ccccc1COc1cc(-n2cnc3cc(Cl)ccc32)sc1C(N)=O", "note": "[GW813349]", "%Inh": 0}, {"smiles": "CCC(=O)c1c(-c2ccccc2)c2cc(Cl)ccc2c(=O)n1Cc1cc(S(C)(=O)=O)n(CCC(C)(C)O)n1", "%Inh": 12}, {"smiles": "Cc1nn2c(=O)cc(N3CCOCC3)nc2n1Cc1cccc(Cl)c1Cl", "note": "[GSK2342769]", "%Inh": 6}, {"smiles": "COc1ccc(Nc2nccc(N3CCC(NS(=O)(=O)c4ccc(NC(C)=O)cc4)C3)n2)cc1", "note": "(centres unmarked) [GSK1379729]", "%Inh": 7}, {"smiles": "Cc1cccc(-c2nc(Nc3ccc4c(cnn4C)c3)c3ccccc3n2)n1", "note": "[GW876731]", "%Inh": 0}, {"smiles": "C[C@@H]1CC[C@H](C(=O)NC2CCCCC2)CN1c1cc(-c2ccc3c(N)n[nH]c3c2)nc(N)n1", "note": "[GSK2291363]", "%Inh": 22}, {"smiles": "COc1cc2ncn(-c3cc(OCc4ccncc4Br)c(C(N)=O)s3)c2cc1OC", "note": "[GW854278]", "%Inh": 5}, {"smiles": "Cc1ccc(-c2ccc3c(ccc4sc5c(c43)NC[C@@H](C)N=C5N(C)C)n2)cn1", "%Inh": 0}, {"smiles": "COc1ccc(-c2coc3ccc(-c4nnc(SCc5cccc(C#N)c5)o4)cc23)cc1", "%Inh": 0}, {"smiles": "Cc1cc(Nc2nc(-c3cccc(C)n3)nc3ccccc23)ccn1", "note": "[GW872411]", "%Inh": 0}, {"smiles": "Cl.NS(=O)(=O)c1cccc(Nc2cc(-c3ccc(F)cc3)n[nH]2)c1", "note": "[GW824645]", "%Inh": 21}, {"smiles": "CC(C)(C)c1ccc(C(=O)Nc2cn3cc(-c4ccccc4)ccc3n2)cc1", "%Inh": 0}, {"smiles": "CCn1c(-c2ccoc2)nc2cnccc21", "note": "[SB-733887]", "%Inh": 24}, {"smiles": "Nc1n[nH]c2nnc(-c3ccccc3)c(-c3ccccc3)c12", "note": "[GW554060]", "%Inh": 10}, {"smiles": "CN(C)c1cc(-c2ccc3c(N)n[nH]c3c2)nc(N)n1", "note": "[GSK2219329]", "%Inh": 3}, {"smiles": "Nc1ncnc2c1ncn2-c1cccc(F)c1", "note": "[SKF-97560]", "%Inh": 10}, {"smiles": "Nc1nc(-c2ccccc2F)c(-c2ccnc3ccccc23)s1", "note": "[GW560459]", "%Inh": 0}, {"smiles": "CCn1c(-c2nonc2N)nc2ccccc21", "note": "[SB-693162/GW549034]", "%Inh": 0}, {"smiles": "Cc1ccc(Oc2ccc(Nc3ncnc4cc[nH]c34)cc2C)cn1", "%Inh": 0}, {"smiles": "Cc1nnc(-c2ccc(C)c(-c3ccc(C(=O)O)cc3)c2)o1", "note": "[GW608005]", "%Inh": 0}, {"smiles": "CCS(=O)c1ccc(-c2coc3ccc(-c4nnc(C)o4)cc23)cc1", "note": "(centres unmarked)", "%Inh": 0}, {"smiles": "COC(=O)c1c(-c2ccccc2)c2cc(C)ccc2c(=O)n1Cc1ccccc1", "%Inh": 0}, {"smiles": "Nc1nccc2scc(-c3ccc4c(c3)CCN4C(=O)Cc3ccccc3)c12", "note": "[GSK2576924]", "%Inh": 15}, {"smiles": "OCCCNc1nccc(-c2c(-c3cccc(C(F)(F)F)c3)nn3cc(C(F)(F)F)ccc23)n1", "note": "[GW630813]", "%Inh": 0}, {"smiles": "O=c1cc(N2CCOCC2)nc2n(Cc3ccc(F)c(Cl)c3)ccn12", "note": "[GSK2297099]", "%Inh": 6}, {"smiles": "Cc1nnc(-c2ccc3ncn(-c4ccc(S(C)=O)cc4)c3c2)o1", "note": "(centres unmarked)", "%Inh": 0}, {"smiles": "COC(=O)c1c(-c2ccccc2)c2cc(Br)ccc2c(=O)n1Cc1ccc(NC(=O)CCC(=O)O)cc1", "%Inh": 12}, {"smiles": "COc1cc(OC)cc(-c2cc3cnc(N)nc3nc2NC(=O)NC(C)(C)C)c1", "%Inh": 0}, {"smiles": "Nc1ncnc2c1ncn2-c1ccc(Cl)cc1", "note": "[AH2635]", "%Inh": 3}, {"smiles": "Cl.c1ccc(Cn2cnc3cc(Nc4ncnc5ccccc45)ccc32)cc1", "note": "[GW272142]", "%Inh": 10}, {"smiles": "CCC(=O)c1c(-c2ccccc2)c2cc(Cl)ccc2c(=O)n1Cc1ccc(C(=O)O)cc1", "%Inh": 4}]}, {"tested_on": "EPHB1", "conditions": "concentration: 1 μM, replicates: in singlicate; n = 1", "units": {"%Inh": "%"}, "values": [{"smiles": "CN1C(=O)C(Nc2cc(Cl)c(O)c(Cl)c2)=C(c2ccc(Cl)cc2)C1=O", "note": "[SB-404321]", "%Inh": 0}, {"smiles": "CCC(=O)c1c(-c2ccccc2)c2cc(Cl)ccc2c(=O)n1Cc1cc(C(=O)NC2CC2)n(C)n1", "%Inh": 7}, {"smiles": "COc1cccc(C2=C(Nc3cccc(C(=O)O)c3)C(=O)NC2=O)c1", "note": "[SB-390770]", "%Inh": 8}, {"smiles": "O=C(Nc1ccc2c(c1)OCO2)NC1CCN(c2ccnc(NCc3ccc(F)cc3)n2)CC1", "note": "[GSK1379859]", "%Inh": 0}, {"smiles": "COc1cc2nccc(Nc3cccc(Oc4ccccc4)c3)c2cc1OC.Cl", "note": "[GW284543]", "%Inh": 11}, {"smiles": "COc1cc(Nc2nccc(N3CCC(NC(=O)C(C)c4ccc(Cl)cc4)C3)n2)cc(OC)c1OC", "note": "(centres unmarked) [GSK1379757]", "%Inh": 0}, {"smiles": "Cc1ccccc1COc1cc(-n2cnc3cc(Cl)ccc32)sc1C(N)=O", "note": "[GW813349]", "%Inh": 14}, {"smiles": "CCC(=O)c1c(-c2ccccc2)c2cc(Cl)ccc2c(=O)n1Cc1cc(S(C)(=O)=O)n(CCC(C)(C)O)n1", "%Inh": 6}, {"smiles": "Cc1nn2c(=O)cc(N3CCOCC3)nc2n1Cc1cccc(Cl)c1Cl", "note": "[GSK2342769]", "%Inh": 0}, {"smiles": "COc1ccc(Nc2nccc(N3CCC(NS(=O)(=O)c4ccc(NC(C)=O)cc4)C3)n2)cc1", "note": "(centres unmarked) [GSK1379729]", "%Inh": 19}, {"smiles": "Cc1cccc(-c2nc(Nc3ccc4c(cnn4C)c3)c3ccccc3n2)n1", "note": "[GW876731]", "%Inh": 3}, {"smiles": "C[C@@H]1CC[C@H](C(=O)NC2CCCCC2)CN1c1cc(-c2ccc3c(N)n[nH]c3c2)nc(N)n1", "note": "[GSK2291363]", "%Inh": 26}, {"smiles": "COc1cc2ncn(-c3cc(OCc4ccncc4Br)c(C(N)=O)s3)c2cc1OC", "note": "[GW854278]", "%Inh": 0}, {"smiles": "Cc1ccc(-c2ccc3c(ccc4sc5c(c43)NC[C@@H](C)N=C5N(C)C)n2)cn1", "%Inh": 0}, {"smiles": "COc1ccc(-c2coc3ccc(-c4nnc(SCc5cccc(C#N)c5)o4)cc23)cc1", "%Inh": 0}, {"smiles": "Cc1cc(Nc2nc(-c3cccc(C)n3)nc3ccccc23)ccn1", "note": "[GW872411]", "%Inh": 0}, {"smiles": "Cl.NS(=O)(=O)c1cccc(Nc2cc(-c3ccc(F)cc3)n[nH]2)c1", "note": "[GW824645]", "%Inh": 0}, {"smiles": "CC(C)(C)c1ccc(C(=O)Nc2cn3cc(-c4ccccc4)ccc3n2)cc1", "%Inh": 11}, {"smiles": "CCn1c(-c2ccoc2)nc2cnccc21", "note": "[SB-733887]", "%Inh": 19}, {"smiles": "Nc1n[nH]c2nnc(-c3ccccc3)c(-c3ccccc3)c12", "note": "[GW554060]", "%Inh": 9}, {"smiles": "CN(C)c1cc(-c2ccc3c(N)n[nH]c3c2)nc(N)n1", "note": "[GSK2219329]", "%Inh": 14}, {"smiles": "Nc1ncnc2c1ncn2-c1cccc(F)c1", "note": "[SKF-97560]", "%Inh": 17}, {"smiles": "Nc1nc(-c2ccccc2F)c(-c2ccnc3ccccc23)s1", "note": "[GW560459]", "%Inh": 34}, {"smiles": "CCn1c(-c2nonc2N)nc2ccccc21", "note": "[SB-693162/GW549034]", "%Inh": 0}, {"smiles": "Cc1ccc(Oc2ccc(Nc3ncnc4cc[nH]c34)cc2C)cn1", "%Inh": 5}, {"smiles": "Cc1nnc(-c2ccc(C)c(-c3ccc(C(=O)O)cc3)c2)o1", "note": "[GW608005]", "%Inh": 8}, {"smiles": "CCS(=O)c1ccc(-c2coc3ccc(-c4nnc(C)o4)cc23)cc1", "note": "(centres unmarked)", "%Inh": 0}, {"smiles": "COC(=O)c1c(-c2ccccc2)c2cc(C)ccc2c(=O)n1Cc1ccccc1", "%Inh": 0}, {"smiles": "Nc1nccc2scc(-c3ccc4c(c3)CCN4C(=O)Cc3ccccc3)c12", "note": "[GSK2576924]", "%Inh": 0}, {"smiles": "OCCCNc1nccc(-c2c(-c3cccc(C(F)(F)F)c3)nn3cc(C(F)(F)F)ccc23)n1", "note": "[GW630813]", "%Inh": 0}, {"smiles": "O=c1cc(N2CCOCC2)nc2n(Cc3ccc(F)c(Cl)c3)ccn12", "note": "[GSK2297099]", "%Inh": 7}, {"smiles": "Cc1nnc(-c2ccc3ncn(-c4ccc(S(C)=O)cc4)c3c2)o1", "note": "(centres unmarked)", "%Inh": 1}, {"smiles": "COC(=O)c1c(-c2ccccc2)c2cc(Br)ccc2c(=O)n1Cc1ccc(NC(=O)CCC(=O)O)cc1", "%Inh": 5}, {"smiles": "COc1cc(OC)cc(-c2cc3cnc(N)nc3nc2NC(=O)NC(C)(C)C)c1", "%Inh": 0}, {"smiles": "Nc1ncnc2c1ncn2-c1ccc(Cl)cc1", "note": "[AH2635]", "%Inh": 9}, {"smiles": "Cl.c1ccc(Cn2cnc3cc(Nc4ncnc5ccccc45)ccc32)cc1", "note": "[GW272142]", "%Inh": 0}, {"smiles": "CCC(=O)c1c(-c2ccccc2)c2cc(Cl)ccc2c(=O)n1Cc1ccc(C(=O)O)cc1", "%Inh": 9}]}]}
